# Data reported in publication PMC5540273 (PLoS ONE, 2017).
# Assays:
# Settings in all cases: concentration: 1 μM, replicates: in singlicate; n = 1
# NIM1 = system: T1, NIM1
# T1 construct: gene MGC42105
# NLK = system: NLK
# OSR1 = system: T2, OSR1
# T2 construct: gene OXSR1
# PAK1 = system: PAK1
# PAK2 = system: PAK2
# PAK3 = system: PAK3
# PAK4 = system: PAK4
# PAK6 = system: PAK6
# PAK7 = system: PAK7
# PCTK1 = system: T3, PCTK1
# T3 construct: gene CDK16
# 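Further: KINOMEscan kinase panel screen.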
Compound,%Inh (NIM1) [%],%Inh (NLK) [%],%Inh (OSR1) [%],%Inh (PAK1) [%],%Inh (PAK2) [%],%Inh (PAK3) [%],%Inh (PAK4) [%],%Inh (PAK6) [%],%Inh (PAK7) [%],%Inh (PCTK1) [%]
Cc1cc(-c2c(-c3ccc(F)cc3)ncn2CCCN2CCOCC2)nc(N)n1 [SB-222517],0,17,0,0,66,0,1,1,0,0
O=C(Nc1n[nH]c2nc(-c3ccccc3)ccc12)C1CC1 [SB-708999],29,78,17,0,0,5,0,0,0,16
O=C(Nc1c(F)cccc1F)c1cc(C(=O)c2ccccc2F)c[nH]1 [GSK1326180],0,0,34,0,0,0,0,0,0,0
CSc1ccc(NC2=C(c3ccc(Cl)cc3)C(=O)NC2=O)cc1 [SB-317658],0,0,6,2,28,36,2,29,0,0
COC(=O)Nc1nc2cc(Oc3ccc(NC(=O)Nc4cccc(SC)c4)cc3)ccc2[nH]1.Cl [GW697999],32,0,15,0,0,29,0,0,0,3
CN(C)c1ncnc2nc[nH]c12 [SKF-31736],4,0,0,8,43,12,6,0,15,17
COc1cc(Nc2nccc(N3CCC(NS(=O)(=O)c4ccc(NC(C)=O)cc4)CC3)n2)cc(OC)c1OC [GSK1379825],16,27,19,0,19,13,0,5,1,14
COc1ccc(C)c(Nc2ccnc(Nc3ccc(-c4cnc[nH]4)cc3)n2)c1.Cl [GW784041],0,13,0,0,12,20,6,10,0,0
N#Cc1cnc2cc(-c3cnc(CNCCN4CCOCC4)s3)ccc2c1Nc1ccc(Oc2ccccc2)cc1 [GW664114],12,0,0,10,0,21,0,10,2,28
CNc1nccc(-c2ccc3c(N)n[nH]c3c2)n1 [GSK2206003],15,14,18,4,9,48,4,5,9,0
CN(C)CCNS(=O)(=O)c1ccc(-c2ccnc3[nH]ccc23)cc1 [GSK977620],13,20,30,34,32,71,56,64,58,7
Cn1cc(-c2cnc(N)c3c(-c4ccc5c(c4)CCN5C(=O)Cc4ccccc4)csc23)cn1 [GSK2593074],0,17,0,17,0,13,0,17,3,0
COC(=O)Nc1nc2ccc(Oc3ccc(NC(=O)Nc4cc(C(F)(F)F)ccc4F)cc3)cc2[nH]1.Cl [GW654607],0,34,15,0,0,22,0,0,0,4
COc1ccc(C2=C(Nc3cccc(O)c3)C(=O)NC2=O)cc1 [SB-390766],0,35,4,15,12,30,0,10,0,5
CCOc1nccc(-c2c(-c3ccc(F)cc3)ncn2C2CCNCC2)n1 [SB-249175],44,45,47,6,29,0,32,3,6,26
Nc1ncc(-c2cn[nH]c2)c2scc(-c3ccc4c(c3)CCN4C(=O)Cc3ccccc3)c12 [GSK2593067],17,0,13,0,0,51,0,0,0,3
Cc1cccc(Nc2nc(NCCN)ncc2C(N)=O)c1 [GSK1292139],29,0,15,16,48,16,93,76,98.6,3
O=C(O)C(F)(F)F.O=c1[nH]ccc2nc(N[C@@H]3CCNC3)nc(Nc3ccc4c(c3)S(=O)(=O)CC4)c12 [GSK2181306],67,28,76,97.2,95.2,99.9,99.5,94.6,99.9,85
Cc1ccc(-c2ccc3occ(-c4ccc(S(C)=O)cc4)c3c2)nn1 (stereo not drawn),0,1,0,6,4,0,1,0,0,0
CN(C)CCOc1ccc(-c2cc(-c3ccc(Cl)c(O)c3)c(-c3ccncc3)[nH]2)cc1.Cl.Cl [SB-684387],40,66,7,8,6,0,0,0,20,1
Fc1cc(Cl)ccc1Nc1ccnc2cc(-c3ccc(CN4CCSCC4)o3)ccc12 [GW560106],23,30,0,8,4,45,0,0,0,0
Cl.Cl.NCC(NC(=O)c1cc(-c2cccnc2)c(-c2ccnc3[nH]ccc23)s1)c1ccccc1 (stereo not drawn) [GSK1323434],36,19,17,4,6,39,0,28,65,0
COc1cccc(C2=C(Nc3cccc(O)c3)C(=O)NC2=O)c1 [SB-390771],16,15,8,7,5,32,0,100,26,15

Compound,%Inh (NIM1) [%],%Inh (NLK) [%],%Inh (OSR1) [%],%Inh (PAK1) [%],%Inh (PAK2) [%],%Inh (PAK3) [%],%Inh (PAK4) [%],%Inh (PAK6) [%],%Inh (PAK7) [%],%Inh (PCTK1) [%]
CN(c1ccc2c(c1)nc(NCc1ccccc1)n2C)c1ccnc(Nc2ccc(CS(C)(=O)=O)cc2)n1.Cl [GW811603],22,0,0,0,0,42,22,13,2,0
COC(=O)Nc1nc2ccc(Oc3ccc(CC(=O)Nc4cc(C(F)(F)F)ccc4F)cc3)cc2[nH]1 [GW680903],26,22,3,19,22,15,0,0,97.7,0
CC(C)(C)c1ccc(C(=O)Nc2cn3cc(-n4ccnc4)ccc3n2)cc1,3,0,0,30,42,20,10,6,0,6
CS(=O)(=O)c1cccc(CNc2nc(Nc3ccc4c(c3)CCC(=O)N4)ncc2C(F)(F)F)c1,5,0,0,0,0,0,0,0,0,0
Cn1cc(-c2ccc3c(c2)CCN3C(=O)Cc2cc(F)cc(C(F)(F)F)c2)c2c(N)ncnc21 [GSK2635225],20,14,0,13,0,16,2,4,16,7
O=C1NC(=O)C(c2ccccc2Cl)=C1Nc1cccc(Cl)c1 [SB-342409],4,22,2,24,17,0,0,7,0,34
O=C(Nc1n[nH]c2nc(-c3ccccc3O)ccc12)C1CC1 [SB-711880],0,10,0,0,0,0,33,8,26,11
CCNC(=O)/C=C/c1n[nH]c2cc(Sc3ccccc3C(=O)NC)ccc12,2,57,0,0,0,0,0,4,20,7
COc1ccc(NC(=O)c2ccoc2)cc1-c1ccc(C(=O)NCC2CC2)cc1 [GW810437],41,11,17,0,44,24,0,0,10,4
NCCC(NC(=O)c1cc(Br)c(-c2ccnc3[nH]ccc23)s1)c1ccccc1.O=C(O)C(F)(F)F.O=C(O)C(F)(F)F (stereo not drawn) [GSK1307810],7,3,10,19,56,76,74,62,86,1
CCn1cnc2c(NCc3ccccc3)ncnc21 [SKF-96418],17,0,0,11,42,0,0,0,0,0
Nc1cccc(-c2ccc3c(N)n[nH]c3c2)c1 [GSK2193613],0,17,13,2,2,0,0,6,15,0
CN(c1ccc(NC(=O)Nc2cccc(Cl)c2)cc1)c1ccnc(N)n1.Cl [GW830707],0,4,0,5,34,6,1,7,0,0
c1ccc(Oc2ccc(Nc3ccnc4cc(-c5ccc(CN6CCCCC6)o5)ccc34)cc2)nc1 [GW567143],69,13,4,16,16,33,0,0,8,0
Cc1ccc(C)c(NC(=O)Nc2ccc(C)c(-c3ccc(C(=O)Nc4ccncc4)cc3)c2)c1 [GSK1398473],1,50,2,21,15,15,0,0,0,13
CCn1c(-c2nonc2N)nc2c(-c3ccccc3)ncc(OCCCN)c21.O=C(O)C(F)(F)F.O=C(O)C(F)(F)F [GSK260205],39,94.5,3,2,31,49,0,0,0,0
Cc1ccccc1CC(=O)N1CCc2cc(-c3cn(C)c4ncnc(N)c34)ccc21 [GSK2603346],3,0,12,0,0,48,0,0,0,0
Cc1ccc(O)cc1Nc1ccnc2ccc(C(C)(C)C)cc12 [GW856805],52,1,30,23,50,0,17,34,2,12
CCNc1nccc(-c2c(-c3ccc(F)cc3)ncn2C2CCN(C)CC2)n1,0,95,0,7,8,0,2,30,0,0
Cl.Cl.NC(CNC(=O)c1cc(Br)c(-c2ccnc3[nH]ccc23)s1)c1ccccc1 (stereo not drawn) [GSK1322949],65,22,34,32,36,67,0,16,46,21
Cc1ccc(NC(=O)c2ccnc(N3CCCCC3)c2)cc1-c1ccc(C(=O)NCC2CC2)cc1 [GW775610],8,15,0,0,0,15,17,0,0,73
Cc1cc(-c2ccnc(Nc3cccc(C#N)c3)n2)cc(C)c1O [GSK1440913],12,16,13,34,28,0,0,0,0,16
